Assay results published in PubChem BioAssay AID1851 (National Center for Advancing Translational Sciences (NCATS), 2009).
“And” between values parts separate entries of the source, which are not always exact repeats. Equal entries are not always repeated. The whole screen tested about 16,000 compounds, of which about 5,700 (36%) were called active. Roughly 24% stayed inconclusive and do not appear here. Calls come from the whole dose curve; as a rule, active = well fitted curve in the direction sought with a large enough effect; inconclusive = small, poorly fitted or top-dose-only effect, or effect the other way; inactive = no such curve, though single readings can be large or run the other way. The list shows a part of the results.

Biological target: Cytochrome P450 1A2 (Homo sapiens) (UniProt P05177)
Assay: Cytochrome panel assay with activity outcomes
Settings: recombinant CYP, pro-luciferin dealkylation, luminescence, p450-cyp1a2; series mostly up to 57.1 µM; activity, negative = inhibition: at the top concentration
% is set by controls: 0 for no effect and ±100 for the full control effect.

Cytochrome P450 1A2 (Homo sapiens), sequence (P05177 whole entry, looked up): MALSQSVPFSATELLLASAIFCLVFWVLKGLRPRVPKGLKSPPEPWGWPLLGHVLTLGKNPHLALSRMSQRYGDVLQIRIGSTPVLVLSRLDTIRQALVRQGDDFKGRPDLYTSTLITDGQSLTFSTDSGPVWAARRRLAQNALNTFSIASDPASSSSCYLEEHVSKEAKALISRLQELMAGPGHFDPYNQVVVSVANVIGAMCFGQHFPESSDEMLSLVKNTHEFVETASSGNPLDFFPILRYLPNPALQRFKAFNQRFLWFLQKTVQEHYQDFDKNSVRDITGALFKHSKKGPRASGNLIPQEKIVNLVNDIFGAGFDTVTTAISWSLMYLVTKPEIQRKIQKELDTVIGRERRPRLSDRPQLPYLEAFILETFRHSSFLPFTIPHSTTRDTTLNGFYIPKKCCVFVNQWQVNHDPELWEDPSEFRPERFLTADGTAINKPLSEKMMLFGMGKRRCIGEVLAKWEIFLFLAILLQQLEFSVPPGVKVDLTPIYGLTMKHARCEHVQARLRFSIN

Structure (SMILES)	activity, negative = inhibition	AC50
CCOc1cc(/C=C2/C(=N)N3C=CSC3=NC2=O)ccc1OCCCOc1ccccc1C	-27.4% (inactive)	–
Nc1ccc(C(=O)C[C@H](N)C(=O)O)cc1O	-4.16% [at 11.4 µM] (inactive)	–
COc1cc(NCCC(=O)O)c2ncccc2c1	-18.1% [at 11.4 µM] (inactive)	–
O=C(O)/C=C\C(=O)Nc1ncn[nH]1	-8.55% [at 11.4 µM] (inactive)	–
Cc1ccccc1S(=O)(=O)O[C@@H]1NS(=O)(=O)c2ccccc21	13.5% [at 2.29 µM] (inactive)	–
O=C1/C(=C\c2ccccn2)SC(=S)N1Nc1ncc(C(F)(F)F)cc1Cl	–	8.91 µM (active)
COc1ccc(-n2c(=O)c(-c3cccc(C#N)c3)nc3cnc(N4CCNCC4)nc32)cc1	–	15.8 µM (active)
CC1=C(CC(=O)O)c2cc(F)ccc2/C1=C\c1ccc(S(C)=O)cc1 (centres undefined)	–	3.98 µM (active) and 12.6 µM (active)
CCc1ccc(NC(=O)CS(=O)CC(=O)NCCCc2ccccc2)cc1 (centres undefined)	-19.7% (inactive)	–
O=[N+]([O-])c1ccc(Cl)c(/C=N/N2CCN(Cc3ccccc3)CC2)c1	–	2.51 µM (active)
Cc1nnc(-c2cccc(Br)c2)c2cn(-c3ccccc3Cl)nc12	–	1.58 µM (active)
Cc1ccc(-n2c(O)cnc2Nc2nc(C)cc(C)n2)cc1	–	5.01 µM (active)
O=C(CCOc1ccccc1)Nc1ccccc1	–	8.91 µM (active)
c1ccc2c(NC3CCNCC3)nc(-c3ccoc3)nc2c1	–	15.8 µM (active)
COc1cc(C(=O)NCCC(=O)NCc2ccc3c(c2)OCO3)cc(OC)c1OC	–	20 µM (active)
C/C(CCN1CCc2nc(-c3ccccc3)c(-c3ccccc3)cc2C1)=N\O[C@@H](C)c1cc(-c2c(C)cc(C)cc2C)no1	9.44% [at 11.4 µM] (inactive)	–
C/C(CC/C(C)=N/O)=N/O	-12.6% [at 2.29 µM] (inactive)	–
CNCCCCCCCCSc1nc(C(C)C)ccc1C(=O)c1cccs1	–	31.6 µM (active)
O=C(c1ccco1)N1CCC2(CC1)CN(C(c1ccccc1)c1ccccc1)C2	-18.6% (inactive)	–
O=C(O)c1ccc(C(=O)c2ccccc2)c(C(=O)O)c1	3.14% [at 2.29 µM] (inactive)	–

Structure (SMILES)	activity, negative = inhibition	AC50
COC(=O)COc1ccc(/C=C2/SC(=O)N(CC(=O)N3CCCC3)C2=O)cc1Br	5.15% (inactive)	–
COc1ccc(O[C@H]2C=C[C@@H](c3ccccc3)O[C@@H]2CON=C(C)C)cc1	-2.27% [at 11.4 µM] (inactive)	–
N#CC(=C1CCCC1)c1nc(-c2ccccc2)cs1	–	0.631 µM (active)
Nc1c(N=Nc2cccc(Cl)c2)c(=O)[nH]n1-c1ccccc1	–	2 µM (active)
CSc1ccc(C#N)cc1NC(=O)c1cccc(Cl)c1	–	6.31 µM (active)
CN(C)C(=O)c1ccc(-c2nccc(Nc3ccc(F)cc3)n2)cc1	–	6.31 µM (active)
CN(C)C(=O)c1ccc(-c2nccc(N(C)Cc3ccco3)n2)cc1	–	12.6 µM (active)
O=C(Cn1c(C(F)(F)F)nc2ccccc21)c1ccc(F)cc1	-27.8% (inactive)	–
Cc1ccc(-n2cnc(=O)c3cccnc32)cc1	-11.7% (inactive)	–
O[C@@H](c1cc([C@@]23C[C@H]4CC[C@@H]2C[C@H](C4)C3)nc2c(Cl)cc(Cl)cc12)[C@@H]1CCCCN1	-10.5% [at 2.29 µM] (inactive)	–
CC(C)C(C(=O)NCC1CCCO1)N(Cc1ccco1)C(=O)CNS(=O)(=O)c1ccc(F)cc1 (centres undefined)	-23.5% (inactive)	–
COC(=O)c1ccc(NC(=O)N2CCC(O)(c3cccnc3)CC2)cc1	-13.5% (inactive)	–
C[C@@H]1C[C@@H]2[C@H]3CCC4=CC(=O)C=C[C@]4(C)[C@]3(Cl)[C@@H](O)C[C@@]2(C)[C@@]1(O)C(=O)CO	-1% (inactive)	–
COc1ccccc1C1=NOC(COC(=O)c2ccc3ccccc3n2)C1 (centres undefined)	–	14.1 µM (active)
O=C(O)c1nn(-c2ccc(Cl)cc2)c2c1C(=O)c1ccccc1C2=O	–	0.251 µM (active)
CON1C(=O)C(=O)N(OC)C(C)(C)C1C (centres undefined)	-4.35% (inactive)	–
CC(=O)N1CCN(c2ccc(NC(=O)c3ccc(C)cc3)cc2)CC1	0.154% (inactive)	–
Oc1cccc2ccc(SSc3ccc4cccc(O)c4n3)nc12	–	3.16 µM (active)
CC(C)(C)c1ccc(C(=O)NC(Cc2ccccc2)C(=O)O)cc1 (centres undefined)	11.9% (inactive)	–
FC(F)(F)c1ccccc1-c1nccc(NCc2ccccc2)n1	–	12.6 µM (active)

Structure (SMILES)	activity, negative = inhibition	AC50
CCCCNC(=O)CSc1nc2ccccc2c(=O)n1CCNC(C)=O	-6.64% (inactive)	–
Cn1c(=O)c2c(nc(C(=N)SCC(=O)O)n2C)n(C)c1=O	–	1.26 µM (active)
COc1cc(C(=O)Nc2nc3ccc4nc(C)sc4c3s2)cc(OC)c1OC	-2.02% (inactive)	–
CC(CCN)(CCN)[N+](=O)[O-]	-10.4% [at 11.4 µM] (inactive)	–
CC(C)COC[C@H](CN(Cc1ccccc1)c1ccccc1)N1CCCC1	5.78% (inactive)	–
COc1ccccc1CNc1cc(-c2ccoc2)ncn1	–	15.8 µM (active)
COc1cccc(N2CCN(C(=O)Nc3ccc4c(c3)NC(=O)CO4)CC2)c1	-9.31% (inactive)	–
CC(C)CC(=O)N1CCC(N2CCN(c3ccccc3)CC2)CC1	-29.8% (inactive)	–
COC(=O)[C@H](CCSC)NC(=O)NCc1ccccc1F	-4.36% (inactive)	–
CN=C(NC#N)NCCSC[C@H]1N=CN=C1C	-10.2% [at 25.6 µM] (inactive)	–
CCn1c(SCC(=O)NC2CCCc3ccccc32)nnc1-c1cccs1 (centres undefined)	-21.7% (inactive)	–
O=C(CC1(O)CCCCC1)OC1CCCC1	-12.2% [at 11.4 µM] (inactive)	–
CCNS(=O)(=O)c1ccc(NC(=O)c2cc(C(F)(F)F)nn2C)cc1	-22.7% (inactive)	–
N=C(N)SCCc1ccncc1	-17.8% [at 2.29 µM] (inactive)	–
CC1CCCN(CCCNC(=O)C2CC(=O)N(c3ccc(F)c(Cl)c3)C2)C1 (centres undefined)	-12.8% (inactive)	–
CC(=O)OC[C@H]1O[C@@H](CCO/N=C2/[C@H]3O[C@@H]3[C@@H](O)[C@H]3[C@H]2CCn2c(=O)n(-c4ccccc4)c(=O)n23)C=C[C@@H]1OC(C)=O	-3.93% [at 11.4 µM] (inactive)	–
O=C(c1csnn1)N1CCC2(CCCN(Cc3ccccc3)C2)CC1	-7.35% (inactive)	–
COc1ccc(-n2c(=O)c(C)nc3cnc(OC)nc32)cc1	-21.9% (inactive)	–
Cc1ccc(C(=O)COC(=O)c2ccccc2N2C(=O)C3C4CCC(C4)C3C2=O)cc1C (centres undefined)	-26.5% (inactive)	–
